Legend:
Test in all cases: DAPPL (digital affinity profiling via proximity ligation, sequencing); 10 mM Tris-HCl pH 7.5, 50 mM NaCl, 1 mM DTT, 4% glycerol, room temperature, 30 min; GST-TFs on glutathione beads, 16-mer random dsDNA library, 0.1% formaldehyde crosslink after washing; high values mean tight binding
FEV = target: T1, FEV (Homo sapiens, UniProt Q99581 1-238); settings: protein: recombinant; tags: N-terminal GST; dsDNA, one strand shown
T1 sequence: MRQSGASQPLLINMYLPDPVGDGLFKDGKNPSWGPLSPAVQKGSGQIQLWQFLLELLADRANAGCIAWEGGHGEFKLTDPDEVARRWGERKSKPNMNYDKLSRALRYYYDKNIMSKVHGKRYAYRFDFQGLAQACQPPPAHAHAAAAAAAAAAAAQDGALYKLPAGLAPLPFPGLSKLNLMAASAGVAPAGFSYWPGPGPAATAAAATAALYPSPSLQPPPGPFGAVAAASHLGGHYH
How it was run: (§1)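 Human transcription factors fused to GST were expressed in yeast, captured on glutathione beads, given DNA barcodes and pooled with a GST-only negative control. Pools were incubated with 200 nmole of a 16-mer random double-stranded DNA library in Tris/NaCl/DTT/glycerol buffer at room temperature for 30 min. They were then washed, crosslinked with 0.1% formaldehyde, proximity-ligated (BsaI/T4 ligase, 1 h, 37 °C), PCR-amplified and sequenced on an Illumina NextSeq500. Binding signal is each 6-mer's read frequency for a factor divided by its frequency for the GST control.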

ETV5 = ETV5 (Homo sapiens, UniProt P41161 1-510); settings: protein: recombinant; tags: N-terminal GST; dsDNA, one strand shown
ETV5, sequence (P41161 whole entry): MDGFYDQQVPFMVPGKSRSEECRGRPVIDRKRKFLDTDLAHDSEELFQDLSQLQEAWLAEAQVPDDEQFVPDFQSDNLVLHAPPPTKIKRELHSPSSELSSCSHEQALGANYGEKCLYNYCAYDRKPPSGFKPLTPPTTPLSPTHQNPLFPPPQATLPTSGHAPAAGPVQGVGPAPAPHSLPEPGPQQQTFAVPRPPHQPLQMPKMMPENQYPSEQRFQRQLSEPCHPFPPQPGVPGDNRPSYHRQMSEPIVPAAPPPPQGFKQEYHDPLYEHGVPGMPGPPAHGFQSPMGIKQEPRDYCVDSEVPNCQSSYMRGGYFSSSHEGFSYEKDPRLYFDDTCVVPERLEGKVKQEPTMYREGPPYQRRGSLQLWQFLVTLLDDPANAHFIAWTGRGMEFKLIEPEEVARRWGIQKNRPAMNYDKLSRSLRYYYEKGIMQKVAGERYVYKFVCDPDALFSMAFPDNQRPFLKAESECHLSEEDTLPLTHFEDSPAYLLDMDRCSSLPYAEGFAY
How it was run: as §1

HSF1 = HSF1 (Homo sapiens, UniProt Q00613 1-529); settings: protein: recombinant; tags: N-terminal GST; chain copies: 3; dsDNA, one strand shown
HSF1, sequence (Q00613 whole entry): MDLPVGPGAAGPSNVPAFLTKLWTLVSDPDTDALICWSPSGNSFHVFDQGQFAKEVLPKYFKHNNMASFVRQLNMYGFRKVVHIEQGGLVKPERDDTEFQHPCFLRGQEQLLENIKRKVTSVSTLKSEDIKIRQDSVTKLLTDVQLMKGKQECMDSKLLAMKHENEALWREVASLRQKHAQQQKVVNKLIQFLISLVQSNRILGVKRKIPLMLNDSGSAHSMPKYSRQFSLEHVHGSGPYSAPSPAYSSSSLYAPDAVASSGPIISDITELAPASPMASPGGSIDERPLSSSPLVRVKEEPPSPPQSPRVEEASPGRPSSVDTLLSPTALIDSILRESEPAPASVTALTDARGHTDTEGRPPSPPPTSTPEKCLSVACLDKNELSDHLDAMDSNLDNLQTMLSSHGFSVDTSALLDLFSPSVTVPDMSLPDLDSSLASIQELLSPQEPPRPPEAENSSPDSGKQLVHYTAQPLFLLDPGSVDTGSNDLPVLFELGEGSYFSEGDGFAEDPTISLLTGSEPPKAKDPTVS
How it was run: as §1

SPIC = target: T2, SPIC (Homo sapiens, UniProt Q8N5J4 1-248); settings: protein: recombinant; tags: N-terminal GST; dsDNA, one strand shown
T2 sequence: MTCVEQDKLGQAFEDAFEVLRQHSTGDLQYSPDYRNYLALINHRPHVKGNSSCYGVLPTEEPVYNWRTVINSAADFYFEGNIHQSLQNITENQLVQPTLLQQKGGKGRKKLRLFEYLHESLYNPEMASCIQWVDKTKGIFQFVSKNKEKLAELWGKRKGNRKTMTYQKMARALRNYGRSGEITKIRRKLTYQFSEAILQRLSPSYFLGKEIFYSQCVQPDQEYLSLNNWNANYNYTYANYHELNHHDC
How it was run: as §1

ELF4 = ELF4 (Homo sapiens, UniProt Q99607 1-663); settings: protein: recombinant; tags: N-terminal GST; dsDNA, one strand shown
ELF4, sequence (Q99607 whole entry): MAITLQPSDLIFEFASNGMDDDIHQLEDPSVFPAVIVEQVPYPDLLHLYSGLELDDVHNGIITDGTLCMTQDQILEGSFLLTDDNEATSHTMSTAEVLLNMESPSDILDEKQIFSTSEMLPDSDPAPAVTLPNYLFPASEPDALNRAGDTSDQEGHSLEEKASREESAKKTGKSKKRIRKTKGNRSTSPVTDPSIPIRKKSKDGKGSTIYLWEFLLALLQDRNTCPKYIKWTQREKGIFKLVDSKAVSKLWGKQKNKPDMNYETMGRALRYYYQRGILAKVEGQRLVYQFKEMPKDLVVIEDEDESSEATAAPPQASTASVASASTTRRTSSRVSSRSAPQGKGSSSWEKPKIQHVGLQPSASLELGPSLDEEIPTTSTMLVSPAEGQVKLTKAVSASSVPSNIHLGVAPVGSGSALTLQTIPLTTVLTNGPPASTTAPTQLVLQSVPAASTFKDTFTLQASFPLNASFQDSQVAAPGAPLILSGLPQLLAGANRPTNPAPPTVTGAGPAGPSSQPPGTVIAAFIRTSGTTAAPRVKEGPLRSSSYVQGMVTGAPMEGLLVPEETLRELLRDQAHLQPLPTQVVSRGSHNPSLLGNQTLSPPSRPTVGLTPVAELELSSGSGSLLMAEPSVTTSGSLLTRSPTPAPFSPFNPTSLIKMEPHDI
How it was run: as §1

ELK4 = target: T3, ELK4 (Homo sapiens, UniProt P28324-2 1-405); settings: protein: recombinant; tags: N-terminal GST; dsDNA, one strand shown
T3 sequence: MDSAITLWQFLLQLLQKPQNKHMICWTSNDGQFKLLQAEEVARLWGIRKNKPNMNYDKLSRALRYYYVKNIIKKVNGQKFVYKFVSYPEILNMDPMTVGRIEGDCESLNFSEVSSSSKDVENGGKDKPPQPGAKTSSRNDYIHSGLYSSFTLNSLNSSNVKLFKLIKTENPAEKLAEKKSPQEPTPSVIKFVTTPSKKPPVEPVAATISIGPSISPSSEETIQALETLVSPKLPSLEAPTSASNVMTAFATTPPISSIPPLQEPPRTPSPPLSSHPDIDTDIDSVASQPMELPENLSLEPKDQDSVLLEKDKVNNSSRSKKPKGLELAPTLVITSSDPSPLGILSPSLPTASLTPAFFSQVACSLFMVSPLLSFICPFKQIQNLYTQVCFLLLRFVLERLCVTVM
How it was run: as §1

ETV2 = target: T4, ETV2 (Homo sapiens, UniProt O00321 1-342); settings: protein: recombinant; tags: N-terminal GST; dsDNA, one strand shown
T4 sequence: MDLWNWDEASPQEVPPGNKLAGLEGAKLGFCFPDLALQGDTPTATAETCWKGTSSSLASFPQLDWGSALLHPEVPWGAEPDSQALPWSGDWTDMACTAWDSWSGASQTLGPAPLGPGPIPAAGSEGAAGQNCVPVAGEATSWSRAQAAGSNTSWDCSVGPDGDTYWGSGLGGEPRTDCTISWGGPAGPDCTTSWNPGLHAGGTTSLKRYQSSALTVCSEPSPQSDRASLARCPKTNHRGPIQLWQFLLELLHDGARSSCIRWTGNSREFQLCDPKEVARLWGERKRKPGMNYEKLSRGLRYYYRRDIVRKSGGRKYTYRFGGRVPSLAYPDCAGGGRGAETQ
How it was run: as §1

ELF3 = target: T5, ELF3 (Homo sapiens, UniProt P78545 1-371); settings: protein: recombinant; tags: N-terminal GST; dsDNA, one strand shown
T5 sequence: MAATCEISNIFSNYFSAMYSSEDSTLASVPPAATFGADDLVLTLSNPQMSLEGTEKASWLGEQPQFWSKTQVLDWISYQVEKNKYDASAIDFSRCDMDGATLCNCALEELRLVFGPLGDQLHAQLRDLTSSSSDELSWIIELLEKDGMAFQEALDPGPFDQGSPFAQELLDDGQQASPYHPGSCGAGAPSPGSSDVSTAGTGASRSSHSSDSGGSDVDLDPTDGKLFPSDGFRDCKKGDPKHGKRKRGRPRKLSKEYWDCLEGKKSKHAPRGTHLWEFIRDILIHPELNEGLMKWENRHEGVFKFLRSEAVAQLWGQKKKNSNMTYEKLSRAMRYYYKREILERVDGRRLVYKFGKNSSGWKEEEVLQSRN
How it was run: as §1

CRX = CRX (Homo sapiens, UniProt O43186 1-299); settings: protein: recombinant; tags: N-terminal GST; dsDNA, one strand shown
CRX, sequence (O43186 whole entry): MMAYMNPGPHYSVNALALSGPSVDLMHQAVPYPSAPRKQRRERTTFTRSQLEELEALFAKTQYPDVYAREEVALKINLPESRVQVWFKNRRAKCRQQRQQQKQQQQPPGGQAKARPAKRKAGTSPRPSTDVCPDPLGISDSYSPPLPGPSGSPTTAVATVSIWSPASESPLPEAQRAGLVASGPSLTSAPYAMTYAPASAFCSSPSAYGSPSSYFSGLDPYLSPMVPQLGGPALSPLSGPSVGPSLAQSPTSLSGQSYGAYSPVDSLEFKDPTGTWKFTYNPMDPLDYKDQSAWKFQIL
How it was run: as §1

ETV1 = ETV1 (Homo sapiens, UniProt P50549 1-477); settings: protein: recombinant; tags: N-terminal GST; dsDNA, one strand shown
ETV1, sequence (P50549 whole entry): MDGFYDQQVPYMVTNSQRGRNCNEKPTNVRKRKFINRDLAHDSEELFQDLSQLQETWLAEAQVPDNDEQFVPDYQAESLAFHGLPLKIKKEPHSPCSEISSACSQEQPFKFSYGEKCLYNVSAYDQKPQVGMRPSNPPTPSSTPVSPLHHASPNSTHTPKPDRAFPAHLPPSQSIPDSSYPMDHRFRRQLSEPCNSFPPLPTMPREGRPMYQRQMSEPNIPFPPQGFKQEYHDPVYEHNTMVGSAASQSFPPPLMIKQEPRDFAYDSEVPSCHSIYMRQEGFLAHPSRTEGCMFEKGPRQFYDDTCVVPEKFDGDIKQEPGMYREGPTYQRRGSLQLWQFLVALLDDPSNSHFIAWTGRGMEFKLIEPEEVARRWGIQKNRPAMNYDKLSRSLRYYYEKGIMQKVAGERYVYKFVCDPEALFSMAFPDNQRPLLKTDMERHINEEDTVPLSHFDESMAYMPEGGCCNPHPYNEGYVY
How it was run: as §1

ERF = target: T6, ERF (Homo sapiens, UniProt P50548 1-548); settings: protein: recombinant; tags: N-terminal GST; dsDNA, one strand shown
T6 sequence: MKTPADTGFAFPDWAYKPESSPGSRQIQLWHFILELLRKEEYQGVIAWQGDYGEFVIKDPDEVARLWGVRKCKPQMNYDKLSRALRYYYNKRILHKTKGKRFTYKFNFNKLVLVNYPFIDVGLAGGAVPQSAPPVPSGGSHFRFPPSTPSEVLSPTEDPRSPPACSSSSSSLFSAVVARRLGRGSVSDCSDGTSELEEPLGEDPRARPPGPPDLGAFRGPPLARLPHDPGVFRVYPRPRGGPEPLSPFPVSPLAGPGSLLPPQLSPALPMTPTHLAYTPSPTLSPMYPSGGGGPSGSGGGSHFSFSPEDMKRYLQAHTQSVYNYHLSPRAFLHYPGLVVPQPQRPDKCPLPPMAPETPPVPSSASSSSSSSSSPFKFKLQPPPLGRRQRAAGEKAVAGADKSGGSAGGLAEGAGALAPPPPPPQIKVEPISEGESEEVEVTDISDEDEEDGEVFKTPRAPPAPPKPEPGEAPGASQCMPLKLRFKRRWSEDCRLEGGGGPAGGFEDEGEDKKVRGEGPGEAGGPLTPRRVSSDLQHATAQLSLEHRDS
How it was run: as §1

ETV3L = target: T7, ETV3L (Homo sapiens, UniProt Q6ZN32 1-361); settings: protein: recombinant; tags: N-terminal GST; dsDNA, one strand shown
T7 sequence: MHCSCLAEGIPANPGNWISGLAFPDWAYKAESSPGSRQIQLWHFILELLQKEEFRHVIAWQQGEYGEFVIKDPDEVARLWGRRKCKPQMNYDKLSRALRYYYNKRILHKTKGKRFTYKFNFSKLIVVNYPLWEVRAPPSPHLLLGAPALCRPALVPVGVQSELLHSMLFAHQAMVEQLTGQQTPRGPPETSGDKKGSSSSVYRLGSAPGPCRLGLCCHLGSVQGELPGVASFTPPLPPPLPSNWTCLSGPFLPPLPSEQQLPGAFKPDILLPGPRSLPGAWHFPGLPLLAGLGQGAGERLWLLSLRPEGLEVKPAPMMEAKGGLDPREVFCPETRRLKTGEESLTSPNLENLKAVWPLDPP
How it was run: as §1

ETS2 = target: T8, ETS2 (Homo sapiens, UniProt P15036 1-469); settings: protein: recombinant; tags: N-terminal GST; dsDNA, one strand shown
T8 sequence: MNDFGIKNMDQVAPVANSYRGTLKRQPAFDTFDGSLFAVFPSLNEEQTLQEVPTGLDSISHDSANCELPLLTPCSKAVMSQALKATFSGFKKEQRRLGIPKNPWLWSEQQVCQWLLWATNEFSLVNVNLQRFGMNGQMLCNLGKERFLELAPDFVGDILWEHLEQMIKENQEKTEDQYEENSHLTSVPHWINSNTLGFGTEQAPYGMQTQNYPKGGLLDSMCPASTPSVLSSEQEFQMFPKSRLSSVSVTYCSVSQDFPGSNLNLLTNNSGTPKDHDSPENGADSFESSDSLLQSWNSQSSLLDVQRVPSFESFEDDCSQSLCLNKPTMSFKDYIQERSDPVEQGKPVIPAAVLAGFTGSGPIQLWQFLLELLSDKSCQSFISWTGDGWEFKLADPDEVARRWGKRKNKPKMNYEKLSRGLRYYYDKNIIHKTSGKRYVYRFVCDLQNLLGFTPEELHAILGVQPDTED
How it was run: as §1

SPDEF = target: T9, SPDEF (Homo sapiens, UniProt O95238 1-335); settings: protein: recombinant; tags: N-terminal GST; dsDNA, one strand shown
T9 sequence: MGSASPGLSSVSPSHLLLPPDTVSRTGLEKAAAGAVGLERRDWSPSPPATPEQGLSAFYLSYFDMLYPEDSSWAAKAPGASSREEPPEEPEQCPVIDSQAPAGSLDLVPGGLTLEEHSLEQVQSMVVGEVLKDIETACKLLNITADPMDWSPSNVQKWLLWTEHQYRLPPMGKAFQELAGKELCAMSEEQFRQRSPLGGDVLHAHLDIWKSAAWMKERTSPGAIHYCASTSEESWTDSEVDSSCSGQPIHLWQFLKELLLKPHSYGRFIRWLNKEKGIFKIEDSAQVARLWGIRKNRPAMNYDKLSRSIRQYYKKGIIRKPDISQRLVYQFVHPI
How it was run: as §1

ETV7 = target: T10, ETV7 (Homo sapiens, UniProt Q9Y603 1-341); settings: protein: recombinant; tags: N-terminal GST; dsDNA, one strand shown
T10 sequence: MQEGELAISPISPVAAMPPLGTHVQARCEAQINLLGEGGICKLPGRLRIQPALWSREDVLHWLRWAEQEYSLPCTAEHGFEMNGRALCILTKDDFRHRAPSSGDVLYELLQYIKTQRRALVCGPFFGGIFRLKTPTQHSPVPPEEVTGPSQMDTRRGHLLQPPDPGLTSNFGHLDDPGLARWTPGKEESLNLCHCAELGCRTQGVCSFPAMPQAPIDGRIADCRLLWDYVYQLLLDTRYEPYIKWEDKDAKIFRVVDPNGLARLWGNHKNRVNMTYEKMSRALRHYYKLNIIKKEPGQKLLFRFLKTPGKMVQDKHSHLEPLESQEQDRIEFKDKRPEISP
How it was run: as §1

ELF5 = target: T11, ELF5 (Homo sapiens, UniProt Q9UKW6-2 1-255); settings: protein: recombinant; tags: N-terminal GST; dsDNA, one strand shown
T11 sequence: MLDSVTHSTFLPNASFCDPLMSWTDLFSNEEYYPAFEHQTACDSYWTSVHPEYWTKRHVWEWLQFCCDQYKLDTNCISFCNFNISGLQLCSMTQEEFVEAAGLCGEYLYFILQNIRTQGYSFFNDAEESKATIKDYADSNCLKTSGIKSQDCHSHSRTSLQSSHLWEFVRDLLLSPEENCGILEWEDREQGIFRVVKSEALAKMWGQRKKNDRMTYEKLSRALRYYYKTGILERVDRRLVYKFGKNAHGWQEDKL
How it was run: as §1

ETV3 = target: T12, ETV3 (Homo sapiens, UniProt P41162-2 1-143); settings: protein: recombinant; tags: N-terminal GST; dsDNA, one strand shown
T12 sequence: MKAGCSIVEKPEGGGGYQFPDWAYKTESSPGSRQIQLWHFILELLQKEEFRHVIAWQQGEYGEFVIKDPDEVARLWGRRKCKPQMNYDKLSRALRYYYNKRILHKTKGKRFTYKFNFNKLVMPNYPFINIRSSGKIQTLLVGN
How it was run: as §1

ETV6 = ETV6 (Homo sapiens, UniProt P41212 1-452); settings: protein: recombinant; tags: N-terminal GST; dsDNA, one strand shown
ETV6, sequence (P41212 whole entry): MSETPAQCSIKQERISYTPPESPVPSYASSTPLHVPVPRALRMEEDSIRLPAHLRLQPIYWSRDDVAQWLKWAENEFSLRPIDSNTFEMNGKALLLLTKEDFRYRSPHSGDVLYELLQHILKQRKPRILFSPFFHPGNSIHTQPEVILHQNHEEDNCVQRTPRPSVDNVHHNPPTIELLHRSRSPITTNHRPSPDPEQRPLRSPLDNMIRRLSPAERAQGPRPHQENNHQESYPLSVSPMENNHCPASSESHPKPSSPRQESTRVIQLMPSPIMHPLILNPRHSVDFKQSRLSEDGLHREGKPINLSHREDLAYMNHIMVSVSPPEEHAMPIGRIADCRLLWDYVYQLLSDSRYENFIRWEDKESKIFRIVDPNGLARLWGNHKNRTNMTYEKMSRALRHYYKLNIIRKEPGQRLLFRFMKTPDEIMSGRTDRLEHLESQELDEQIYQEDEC
How it was run: as §1

With GTATCC the binding signal (FEV) was 2.08 fold enrichment (6-mer frequency, TF over GST control), the binding signal (ETV5) was 2.05 fold enrichment (6-mer frequency, TF over GST control) and the binding signal (HSF1) was 1.14 fold enrichment (6-mer frequency, TF over GST control). For the same sequence, the binding signal (SPIC) was 1.96 fold enrichment (6-mer frequency, TF over GST control), the binding signal (ELF4) was 1.85 fold enrichment (6-mer frequency, TF over GST control) and the binding signal (ELK4) was 1.74 fold enrichment (6-mer frequency, TF over GST control). The binding signal (ETV2) was 1.78 fold enrichment (6-mer frequency, TF over GST control), the binding signal (ELF3) was 1.69 fold enrichment (6-mer frequency, TF over GST control) and the binding signal (CRX) was 1.22 fold enrichment (6-mer frequency, TF over GST control). For the same sequence, the binding signal (ETV1) was 1.86 fold enrichment (6-mer frequency, TF over GST control), the binding signal (ERF) was 1.77 fold enrichment (6-mer frequency, TF over GST control) and the binding signal (ETV3L) was 1.81 fold enrichment (6-mer frequency, TF over GST control). For the same sequence, the binding signal (ETS2) was 1.84 fold enrichment (6-mer frequency, TF over GST control), the binding signal (SPDEF) was 3.14 fold enrichment (6-mer frequency, TF over GST control) and the binding signal (ETV7) was 1.69 fold enrichment (6-mer frequency, TF over GST control). For the same sequence, the binding signal (ELF5) was 2.1 fold enrichment (6-mer frequency, TF over GST control), the binding signal (ETV3) was 2.03 fold enrichment (6-mer frequency, TF over GST control) and the binding signal (ETV6) was 1.79 fold enrichment (6-mer frequency, TF over GST control).
